Data as given in publication PMC11062922 (Nature Chemical Biology, 2023).
Like-named read-outs stand apart in the source and are kept apart here.

What was measured:
[1] = test system: RPS6KA4; conditions: read-out: apparent Kd, n = 1
[2] = test system: TNIK; conditions: read-out: apparent Kd, n = 1
[3] = compound concentrations:100 nM and 1000 nM (sheet 'Lestaurtinib' of Supplementary Table 1),run:Lestaurtinib_02624_R1,Plate:MR020
[4] = compound concentrations:100 nM and 1000 nM (sheet 'Lestaurtinib' of Supplementary Table 1),run:Lestaurtinib_02624_R2,Plate:MR020
[5] = compound concentrations:100 nM and 1000 nM (sheet 'Lestaurtinib' of Supplementary Table 1),run:Lestaurtinib_02724_R3,Plate:MR021
[6] = compound concentrations:100 nM and 1000 nM (sheet 'Lestaurtinib' of Supplementary Table 1),run:Lestaurtinib_02741_R1,Plate:MR023
[7] = compound concentrations:100 nM and 1000 nM (sheet 'Lestaurtinib' of Supplementary Table 1),run:Lestaurtinib_02741_R2,Plate:MR023
[8] = compound concentrations:100 nM and 1000 nM (sheet 'Lestaurtinib' of Supplementary Table 1),run:Lestaurtinib_02741_R3,Plate:MR023
[9] = compound concentrations:100 nM and 1000 nM (sheet 'Lestaurtinib' of Supplementary Table 1),run:Lestaurtinib_02752_R1,Plate:MR025
[10] = compound concentrations:100 nM and 1000 nM (sheet 'Lestaurtinib' of Supplementary Table 1),run:Lestaurtinib_02765_R2,Plate:MR026
[11] = compound concentrations:100 nM and 1000 nM (sheet 'Lestaurtinib' of Supplementary Table 1),run:Lestaurtinib_02766_R2,Plate:MR027
[12] = compound concentrations:100 nM and 1000 nM (sheet 'Lestaurtinib' of Supplementary Table 1),run:Lestaurtinib_02766_R3,Plate:MR027
[13] = compound concentrations:100 nM and 1000 nM (sheet 'Lestaurtinib' of Supplementary Table 1),run:Lestaurtinib_02768_R1,Plate:MR028
[14] = compound concentrations:100 nM and 1000 nM (sheet 'Lestaurtinib' of Supplementary Table 1),run:Lestaurtinib_02768_R3,Plate:MR028

Lestaurtinib gave a potency estimated from few doses ([1]; compound concentrations:100 nM and 1000 nM (sheet 'Lestaurtinib' of Supplementary Table 1),run:Lestaurtinib_02606_R2,Plate:MR019) of 1310 nM, a potency estimated from few doses ([1]; compound concentrations:100 nM and 1000 nM (sheet 'Lestaurtinib' of Supplementary Table 1),run:Lestaurtinib_02606_R3,Plate:MR019) of 1340 nM and a potency estimated from few doses [1, 3] of 1570 nM. The potency estimated from few doses [1, 4] was 952 nM, the potency estimated from few doses ([1]; compound concentrations:100 nM and 1000 nM (sheet 'Lestaurtinib' of Supplementary Table 1),run:Lestaurtinib_02724_R1,Plate:MR021) was 1570 nM and the potency estimated from few doses ([1]; compound concentrations:100 nM and 1000 nM (sheet 'Lestaurtinib' of Supplementary Table 1),run:Lestaurtinib_02724_R2,Plate:MR021) was 1150 nM. For the same substance, the potency estimated from few doses [1, 5] was 731 nM, the potency estimated from few doses [1, 6] was 865 nM and the potency estimated from few doses [1, 7] was 999 nM. It also gave a potency estimated from few doses [1, 8] of 1130 nM, a potency estimated from few doses ([1]; compound concentrations:100 nM and 1000 nM (sheet 'Lestaurtinib' of Supplementary Table 1),run:Lestaurtinib_02748_R1,Plate:MR024) of 769 nM and a potency estimated from few doses ([1]; compound concentrations:100 nM and 1000 nM (sheet 'Lestaurtinib' of Supplementary Table 1),run:Lestaurtinib_02748_R3,Plate:MR024) of 638 nM. It also gave a potency estimated from few doses [1, 9] of 1210 nM, a potency estimated from few doses ([1]; compound concentrations:100 nM and 1000 nM (sheet 'Lestaurtinib' of Supplementary Table 1),run:Lestaurtinib_02765_R1,Plate:MR026) of 1510 nM and a potency estimated from few doses [1, 10] of 1150 nM. For the same substance, the potency estimated from few doses ([1]; compound concentrations:100 nM and 1000 nM (sheet 'Lestaurtinib' of Supplementary Table 1),run:Lestaurtinib_02766_R1,Plate:MR027) was 911 nM, the potency estimated from few doses [1, 11] was 974 nM and the potency estimated from few doses [1, 12] was 783 nM. The potency estimated from few doses [1, 13] was 814 nM, the potency estimated from few doses ([1]; compound concentrations:100 nM and 1000 nM (sheet 'Lestaurtinib' of Supplementary Table 1),run:Lestaurtinib_02768_R2,Plate:MR028) was 841 nM and the potency estimated from few doses [1, 14] was 954 nM. The potency estimated from few doses ([1]; compound concentrations:100 nM and 1000 nM (sheet 'Lestaurtinib' of Supplementary Table 1),run:Lestaurtinib_02795_R2,Plate:MR022) was 1420 nM, the potency estimated from few doses ([1]; compound concentrations:100 nM and 1000 nM (sheet 'Lestaurtinib' of Supplementary Table 1),run:Lestaurtinib_02802_R2,Plate:MR029) was 865 nM and the potency estimated from few doses ([1]; compound concentrations:100 nM and 1000 nM (sheet 'Lestaurtinib' of Supplementary Table 1),run:Lestaurtinib_02802_R3,Plate:MR029) was 770 nM. The potency estimated from few doses ([1]; compound concentrations:100 nM and 1000 nM (sheet 'Lestaurtinib' of Supplementary Table 1),run:Lestaurtinib_02896_R1,Plate:MR030) was 748 nM, the potency estimated from few doses ([1]; compound concentrations:100 nM and 1000 nM (sheet 'Lestaurtinib' of Supplementary Table 1),run:Lestaurtinib_02896_R2,Plate:MR030) was 1150 nM and the potency estimated from few doses ([1]; compound concentrations:100 nM and 1000 nM (sheet 'Lestaurtinib' of Supplementary Table 1),run:Lestaurtinib_03172_R1,Plate:MR031) was 1350 nM. For the same substance, the potency estimated from few doses ([1]; compound concentrations:100 nM and 1000 nM (sheet 'Lestaurtinib' of Supplementary Table 1),run:Lestaurtinib_03172_R2,Plate:MR031) was 771 nM, the potency estimated from few doses ([1]; compound concentrations:100 nM and 1000 nM (sheet 'Lestaurtinib' of Supplementary Table 1),run:Lestaurtinib_03252_R2,Plate:MR032) was 1300 nM and the potency estimated from few doses ([1]; compound concentrations:100 nM and 1000 nM (sheet 'Lestaurtinib' of Supplementary Table 1),run:Lestaurtinib_03260_R3,Plate:MR033) was 1400 nM. For the same substance, the potency estimated from few doses ([2]; compound concentrations:100 nM and 1000 nM (sheet 'Lestaurtinib' of Supplementary Table 1),run:Lestaurtinib_02339_R2,Plate:MR001) was 798 nM, the potency estimated from few doses ([2]; compound concentrations:100 nM and 1000 nM (sheet 'Lestaurtinib' of Supplementary Table 1),run:Lestaurtinib_02364_R2,Plate:MR002) was 206 nM and the potency estimated from few doses ([2]; compound concentrations:100 nM and 1000 nM (sheet 'Lestaurtinib' of Supplementary Table 1),run:Lestaurtinib_02367_R1,Plate:MR003) was 1130 nM. It also gave a potency estimated from few doses ([2]; compound concentrations:100 nM and 1000 nM (sheet 'Lestaurtinib' of Supplementary Table 1),run:Lestaurtinib_02367_R2,Plate:MR003) of 460 nM, a potency estimated from few doses ([2]; compound concentrations:100 nM and 1000 nM (sheet 'Lestaurtinib' of Supplementary Table 1),run:Lestaurtinib_02367_R3,Plate:MR003) of 1930 nM and a potency estimated from few doses ([2]; compound concentrations:100 nM and 1000 nM (sheet 'Lestaurtinib' of Supplementary Table 1),run:Lestaurtinib_02407_R1,Plate:MR005) of 160 nM. For the same substance, the potency estimated from few doses ([2]; compound concentrations:100 nM and 1000 nM (sheet 'Lestaurtinib' of Supplementary Table 1),run:Lestaurtinib_02407_R2,Plate:MR005) was 772 nM, the potency estimated from few doses ([2]; compound concentrations:100 nM and 1000 nM (sheet 'Lestaurtinib' of Supplementary Table 1),run:Lestaurtinib_02407_R3,Plate:MR005) was 136 nM and the potency estimated from few doses ([2]; compound concentrations:100 nM and 1000 nM (sheet 'Lestaurtinib' of Supplementary Table 1),run:Lestaurtinib_02422_R1,Plate:MR006) was 1750 nM. The potency estimated from few doses ([2]; compound concentrations:100 nM and 1000 nM (sheet 'Lestaurtinib' of Supplementary Table 1),run:Lestaurtinib_02437_R1,Plate:MR007) was 1310 nM, the potency estimated from few doses ([2]; compound concentrations:100 nM and 1000 nM (sheet 'Lestaurtinib' of Supplementary Table 1),run:Lestaurtinib_02443_R2,Plate:MR009) was 687 nM and the potency estimated from few doses ([2]; compound concentrations:100 nM and 1000 nM (sheet 'Lestaurtinib' of Supplementary Table 1),run:Lestaurtinib_02473_R1,Plate:MR010) was 165 nM. The potency estimated from few doses ([2]; compound concentrations:100 nM and 1000 nM (sheet 'Lestaurtinib' of Supplementary Table 1),run:Lestaurtinib_02482_R1,Plate:MR011) was 994 nM, the potency estimated from few doses ([2]; compound concentrations:100 nM and 1000 nM (sheet 'Lestaurtinib' of Supplementary Table 1),run:Lestaurtinib_02487_R2,Plate:MR012) was 159 nM and the potency estimated from few doses ([2]; compound concentrations:100 nM and 1000 nM (sheet 'Lestaurtinib' of Supplementary Table 1),run:Lestaurtinib_02487_R3,Plate:MR012) was 481 nM. For the same substance, the potency estimated from few doses ([2]; compound concentrations:100 nM and 1000 nM (sheet 'Lestaurtinib' of Supplementary Table 1),run:Lestaurtinib_02496_R2,Plate:MR013) was 764 nM, the potency estimated from few doses ([2]; compound concentrations:100 nM and 1000 nM (sheet 'Lestaurtinib' of Supplementary Table 1),run:Lestaurtinib_02496_R3,Plate:MR013) was 887 nM and the potency estimated from few doses ([2]; compound concentrations:100 nM and 1000 nM (sheet 'Lestaurtinib' of Supplementary Table 1),run:Lestaurtinib_02566_R1,Plate:MR014) was 845 nM. It also gave a potency estimated from few doses ([2]; compound concentrations:100 nM and 1000 nM (sheet 'Lestaurtinib' of Supplementary Table 1),run:Lestaurtinib_02566_R2,Plate:MR014) of 581 nM, a potency estimated from few doses ([2]; compound concentrations:100 nM and 1000 nM (sheet 'Lestaurtinib' of Supplementary Table 1),run:Lestaurtinib_02572_R3,Plate:MR015) of 52 nM and a potency estimated from few doses ([2]; compound concentrations:100 nM and 1000 nM (sheet 'Lestaurtinib' of Supplementary Table 1),run:Lestaurtinib_02577_R2,Plate:MR016) of 582 nM. The potency estimated from few doses ([2]; compound concentrations:100 nM and 1000 nM (sheet 'Lestaurtinib' of Supplementary Table 1),run:Lestaurtinib_02577_R3,Plate:MR016) was 885 nM, the potency estimated from few doses ([2]; compound concentrations:100 nM and 1000 nM (sheet 'Lestaurtinib' of Supplementary Table 1),run:Lestaurtinib_02584_R1,Plate:MR017) was 680 nM and the potency estimated from few doses ([2]; compound concentrations:100 nM and 1000 nM (sheet 'Lestaurtinib' of Supplementary Table 1),run:Lestaurtinib_02584_R2,Plate:MR017) was 717 nM. The potency estimated from few doses ([2]; compound concentrations:100 nM and 1000 nM (sheet 'Lestaurtinib' of Supplementary Table 1),run:Lestaurtinib_02584_R3,Plate:MR017) was 641 nM, the potency estimated from few doses ([2]; compound concentrations:100 nM and 1000 nM (sheet 'Lestaurtinib' of Supplementary Table 1),run:Lestaurtinib_02601_R1,Plate:MR018) was 756 nM and the potency estimated from few doses ([2]; compound concentrations:100 nM and 1000 nM (sheet 'Lestaurtinib' of Supplementary Table 1),run:Lestaurtinib_02601_R2,Plate:MR018) was 146 nM. For the same substance, the potency estimated from few doses [2, 3] was 562 nM, the potency estimated from few doses [2, 4] was 154 nM and the potency estimated from few doses [2, 5] was 507 nM. It also gave a potency estimated from few doses [2, 6] of 208 nM, a potency estimated from few doses [2, 7] of 627 nM and a potency estimated from few doses [2, 8] of 536 nM. It also gave a potency estimated from few doses [2, 9] of 708 nM, a potency estimated from few doses ([2]; compound concentrations:100 nM and 1000 nM (sheet 'Lestaurtinib' of Supplementary Table 1),run:Lestaurtinib_02752_R2,Plate:MR025) of 671 nM and a potency estimated from few doses [2, 10] of 797 nM. For the same substance, the potency estimated from few doses ([2]; compound concentrations:100 nM and 1000 nM (sheet 'Lestaurtinib' of Supplementary Table 1),run:Lestaurtinib_02765_R3,Plate:MR026) was 836 nM, the potency estimated from few doses [2, 11] was 806 nM and the potency estimated from few doses [2, 12] was 130 nM. It also gave a potency estimated from few doses [2, 13] of 142 nM, a potency estimated from few doses [2, 14] of 785 nM and a potency estimated from few doses ([2]; compound concentrations:100 nM and 1000 nM (sheet 'Lestaurtinib' of Supplementary Table 1),run:Lestaurtinib_02795_R1,Plate:MR022) of 573 nM.
